# According to PubChem BioAssay (NCATS):
# Inconclusive results are not listed. Activity calls are given as the source filed them. Calls come from the whole dose curve; as a rule, active = well fitted inhibition curve with a large enough effect; inconclusive = small, poorly fitted or top-dose-only effect; inactive = flat fitted curve, though single readings scatter.
# System: Zika virus NS2B-NS3 protease
# Test: Primary screen GU AMC qHTS for Zika virus inhibitors (AID 1347154);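 note: 0% = no-inhibitor control and -100% = no-enzyme control; nearly all actives have a fitted effect of over 70% in size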
# Settings: Zika NS2B-NS3 unlinked protease, AMC fluorogenic substrate; series mostly up to 54.1 µM; activity change, negative = inhibition: at the top concentration
# Method in brief: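 Unlinked Zika NS2B hydrophilic domain–NS3 protease complex at 25 nM in 10 mM Tris-HCl pH 8.0, 0.01% Tween 20, with an AMC peptide substrate. Fluorescence change (340/450 nm) over 15 min at room temperature, normalized to controls, fitted to 4-parameter Hill.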
row,Structure (SMILES),"activity change, negative = inhibition"
1,CC(=O)O[C@@]12CO[C@H]1C[C@H](O)[C@@]1(C)C(=O)[C@H](O)C3=C(C)[C@@H](OC(=O)C(O)[C@@H](NC(=O)OC(C)(C)C)c4ccccc4)C[C@@](O)([C@@H](OC(=O)c4ccccc4)[C@@H]21)C3(C)C (some centres not stated),6.61% (inactive)
2,COc1cccc2c1C(=O)c1c(O)c3c(c(O)c1C2=O)C[C@@](O)(C(=O)CO)C[C@H]3O[C@H]1C[C@H](N)[C@H](O)[C@H](C)O1,-4.53% (inactive)
3,CCCNC(=O)[C@H]1O[C@H]1C(=O)N[C@H](C(=O)N1CCC[C@@H]1C(=O)OC)C(C)CC (some centres not stated),8.63% (inactive)
4,O=C(NCc1ccccc1)[C@H](Cc1ccccc1)NC(=O)[C@@H]1O[C@@H]1C(=O)NCCc1ccc(O)cc1,-3.98% (inactive)
5,CC1(C)[C@H](O[C@H]2O[C@H](C(=O)O)[C@@H](O)[C@H](O)[C@H]2O[C@@H]2O[C@H](C(=O)O)[C@@H](O)[C@H](O)[C@H]2O)CC[C@@]2(C)[C@H]1CC[C@]1(C)[C@H]2C(=O)C=C2[C@H]3C[C@@](C)(C(=O)O)CC[C@]3(C)CC[C@]21C,9.9% (inactive)
6,COC1=C2C[C@@H](C)C[C@H](OC)[C@@H](O)[C@@H](C)C=C(C)[C@H](OC(N)=O)[C@@H](OC)C=CC=C(C)C(=O)NC(=CC1=O)C2=O,-22.6% (inactive)
7,CCCc1nc(C(C)(C)O)c(C(=O)O)n1Cc1ccc(-c2ccccc2-c2nn[nH]n2)cc1,8.01% (inactive)
8,CCCCCCCCCCCCc1ccc(S(=O)(=O)Nc2nncs2)cc1,2.59% (inactive)
9,COc1cc(OC)c(NC(=O)Nc2cc(C)on2)cc1Cl,9.6% (inactive)
10,CC(=O)C1=C(O)C=C2Oc3c(C(C)=O)c(O)c(C)c(O)c3C2(C)C1=O (configuration not stated),-10.7% (inactive)
11,CCCCCCCCCCCC(CC1OC(=O)C1CCCCCC)OC(=O)C(CC(C)C)NC=O (configuration not stated),-10.3% (inactive)
12,O=C1c2c(O)cccc2[C@@H]([C@@H]2O[C@H](CO)[C@@H](O)[C@H](O)[C@H]2O)c2cc(CO)cc(O)c21,4.03% (inactive)
13,CCOc1cc2ncc(C#N)c(Nc3ccc(OCc4ccccn4)c(Cl)c3)c2cc1NC(=O)C=CCN(C)C,67.3% (inactive)
14,Nc1ncn([C@@H]2O[C@H](CO)[C@@H](O)[C@@H]2O)c(=O)n1,-4.98% (inactive)
15,CC[C@@]1([C@@H]2O[C@@H]([C@H]3O[C@@](O)(CO)[C@H](C)C[C@H]3C)C[C@H]2C)CC[C@H]([C@]2(C)CC[C@]3(C[C@H](O)[C@@H](C)[C@@H]([C@@H](C)[C@@H](OC)[C@H](C)C(=O)O)O3)O2)O1,-11.9% [at 25.8 µM] (inactive)
16,O=C(Nc1cccc(Nc2ncc(Br)c(NCCc3cnc[nH]3)n2)c1)N1CCCC1,3.32% (inactive)

row,Structure (SMILES),"activity change, negative = inhibition"
1,Cc1cnn(C)c1C(=O)Nc1cc(Nc2ccc3c(C=Cc4ccccn4)n[nH]c3c2)ccc1F,5.61% (inactive)
2,CN[C@H]1[C@@H](O)[C@@H]2O[C@@H]3O[C@H](C)CC(=O)[C@]3(O)O[C@@H]2[C@@H](NC)[C@H]1O,-7.51% (inactive)
3,CN(C)CC[C@H](c1ccc(Cl)cc1)c1ccccn1,-10.9% (inactive)
4,COc1cc(N2CCC(C(N)=O)CC2)ccc1Nc1nc(N)c(Cl)c(Nc2ccccc2S(=O)(=O)C(C)C)n1,17.2% (inactive)
5,C=C[C@@H]1CN2CCC1C[C@H]2[C@H](O)c1ccnc2ccc(OC)cc12 (some centres not stated),-6.99% (inactive)
6,CCN(C(=O)c1c(O)c2c(Cl)cccc2n(C)c1=O)c1ccccc1,1.93% (inactive)
7,COC[C@H](NC(=O)c1cnc(C)s1)C(=O)N[C@@H](COC)C(=O)N[C@@H](Cc1ccccc1)C(=O)[C@@]1(C)CO1,-3.74% (inactive)
8,Cc1cnc(Nc2ccc(N3CCN(C)CC3)cc2)nc1Nc1cccc(S(=O)(=O)NC(C)(C)C)c1,3.48% (inactive)
9,C[C@H](CCC(=O)O)[C@H]1CCC2C3C[C@H](O)[C@@H]4C[C@H](O)CC[C@]4(C)C3CC[C@@]21C (some centres not stated),5.16% (inactive)
10,C[C@]12CC[C@@H]3c4ccc(O)cc4CC[C@H]3[C@H]1CC[C@H]2O,8.13% (inactive)
11,CC(C)(C)c1nc2c3cc[nH]c(=O)c3c3cc(F)ccc3c2[nH]1,2.74% (inactive)
12,CCN(CC)CCNC(=O)c1c(C)[nH]c(C=C2C(=O)Nc3ccc(F)cc32)c1C,12.9% [at 104 µM] (inactive)
13,O=C(O)C=Cc1ccc(Cn2ccnc2)cc1,-2.82% (inactive)
14,COc1ccnc2[nH]cc(C(=O)C(=O)N3CCN(C(=O)c4ccccc4)C[C@@H]3C)c12,4.44% (inactive)
15,O=C(C=Cc1ccc(CN(CCO)CCc2c[nH]c3ccccc23)cc1)NO,-14.1% (inactive)
16,CCN1CCN(C(=O)N[C@H](C(=O)N[C@@H]2C(=O)N3C(C(=O)O)=C(CSc4nnnn4C)CS[C@@H]23)c2ccc(O)cc2)C(=O)C1=O,13.2% [at 16.4 µM] (inactive)
